# Measurements published in PubChem BioAssay (Tox21).
# Several values for one entry are separate records, joined by “and”; a condition that tells them apart may be missing. Identical values can stand only once. Inconclusive results are not listed. A call without a number means that no potency is given here. More than one record can exist for a structure, and the calls need not agree. Activity calls are given as the source filed them. Calls follow the shape of the dose curve; as a rule, active = well fitted curve in the direction sought with a large enough effect in the repeat runs; inconclusive = weak or mixed curves; inactive = no such curve, though single readings can be large; an effect the other way counts as inactive or inconclusive.
# Key:
# [1] = A CellTox Green Cytotoxicity Assay to monitor cytotoxicity in HepG2 cells - 16 hour (AID 1224876); also: nearly all actives have a fitted effect of over 45% in size; also: potency is read from the fitted curve at half-maximal effect
# Method in brief: (§1)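 HepG2 cells were seeded together with the CellTox Green dye at 600 cells/well, left 5 h at 37 C/5% CO2, then given compounds in DMSO. Fluorescence from dye bound to dead-cell DNA was read repeatedly over 40 h of treatment at 37 C.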
# [2] = qHTS RealTime-Glo MT Cell Viability Assay in HepG2 cells - 32 hour (AID 1224877); also: nearly all actives have a fitted effect of over 55% in size; also: potency is read from the fitted curve at half-maximal effect
# Method in brief: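 Real-time, nonlytic viability: 600 HepG2 cells/well mixed with NanoLuc enzyme plus prosubstrate; 5 h settle, compound (DMSO) added by pintool; luminescence monitored over 40 h at 37 C.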
# [3] = A CellTox Green Cytotoxicity Assay to monitor cytotoxicity in HepG2 cells - 24 hour (AID 1224878); also: nearly all actives have a fitted effect of over 45% in size; also: potency is read from the fitted curve at half-maximal effect
# Method in brief: as §1
# [4] = A CellTox Green Cytotoxicity Assay to monitor cytotoxicity in HepG2 cells - 40 hour (AID 1224879); also: nearly all actives have a fitted effect of over 40% in size; also: potency is read from the fitted curve at half-maximal effect
# Method in brief: as §1
# [5] = qHTS RealTime-Glo MT Cell Viability Assay in HEK293 cells - 0 hour (AID 1224880); also: top concentration of the series differs between compounds; nearly all actives have a fitted effect of over 45% in size
# Method in brief: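 HEK293 cells mixed with RealTime-Glo reagents (NanoLuc plus cell-permeant prosubstrate) at 600 cells/well, preincubated 5 h at 37 C/5% CO2, then given 23 nL compound in DMSO. Nonlytic luminescence from viable cells was read at 0, 8, 16, 24, 32 and 40 h.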
# [6] = A CellTox Green Cytotoxicity Assay to monitor cytotoxicity in HEK293 cells - 32 hour (AID 1224881); also: nearly all actives have a fitted effect of over 40% in size; also: potency is read from the fitted curve at half-maximal effect
# Method in brief: (§2)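 HEK293 cells premixed with CellTox Green dye were seeded at 600 cells/well and left 5 h at 37 C/5% CO2 before pin transfer of 23 nL compound in DMSO. Fluorescence from dye bound to dead-cell DNA was read during 40 h treatment.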
# [7] = A CellTox Green Cytotoxicity Assay to monitor cytotoxicity in HepG2 cells - 0 hour (AID 1224882); also: nearly all actives have a fitted effect of over 35% in size; also: potency is read from the fitted curve at half-maximal effect
# Method in brief: as §1
# [8] = A CellTox Green Cytotoxicity Assay to monitor cytotoxicity in HepG2 cells - 32 hour (AID 1224883); also: nearly all actives have a fitted effect of over 50% in size; also: potency is read from the fitted curve at half-maximal effect
# Method in brief: as §1
# [9] = A CellTox Green Cytotoxicity Assay to monitor cytotoxicity in HEK293 cells - 24 hour (AID 1224875); also: series mostly up to about 77 µM; nearly all actives have a fitted effect of over 45% in size
# Method in brief: as §2
# [10] = A CellTox Green Cytotoxicity Assay to monitor cytotoxicity in HEK293 cells - 8 hour (AID 1224884); also: nearly all actives have a fitted effect of over 35% in size; also: potency is read from the fitted curve at half-maximal effect
# Method in brief: as §2
SMILES,Potency [1],Potency [2],Potency [3],Potency [4],outcome [5],Potency [6],Potency [7],Potency [8],Potency [9],Potency [10]
CCCC[n+]1ccc(C)cc1,inactive and 54.7 µM (active),inactive,inactive and 48.7 µM (active),inactive and 48.7 µM (active),inactive,inactive and 21.8 µM (active),inactive,inactive and 48.7 µM (active),–,–
C[C@]12CCC(=O)C=C1CC[C@@H]1[C@@H]2CC[C@]2(C)C(=O)CC[C@@H]12,inactive,inactive,inactive,inactive and 49 µM (active),inactive,inactive,inactive,inactive,inactive,inactive
CCn1cc[n+](C)c1C,inactive,inactive,inactive,inactive,inactive,inactive,inactive,inactive,inactive,inactive
CCCCCCCCCCCCCC[P+](CCCCCC)(CCCCCC)CCCCCC,12.4 µM (active) and 22.1 µM (active) and inactive,11 µM (active) and 19.7 µM (active) and inactive,11 µM (active) and 17.5 µM (active) and inactive,12.4 µM (active) and 17.5 µM (active) and 48.9 µM (active),inactive,12.4 µM (active) and 19.7 µM (active),inactive,12.4 µM (active) and 17.5 µM (active),–,19.6 µM (active) and 22.1 µM (active) and inactive
CCCC[N+]1(C)CCCCC1,inactive,inactive and 48.8 µM (active),inactive,inactive,inactive,inactive,inactive,inactive,inactive,inactive and 55.7 µM (active)
CCCCCCCCCCCC(=O)O,inactive,inactive,inactive,inactive,inactive,inactive,inactive,inactive,inactive,inactive
O=C(O)c1nc(Cl)ccc1Cl,inactive,inactive,inactive,inactive,inactive,inactive,inactive,inactive,inactive,inactive
COc1ccc(N)cc1,inactive and 195 nM (active),inactive,inactive and 219 nM (active),inactive and 245 nM (active),inactive,inactive,inactive,inactive and 245 nM (active),inactive,–
Oc1ccccc1-c1ccccc1,inactive,inactive,–,–,inactive,inactive,inactive,–,inactive,inactive
CCCCCCCCCCCCCCCCn1cc[n+](C)c1,inactive and 49.4 µM (active) and 39 µM (active),inactive and 49.4 µM (active) and 34.8 µM (active),inactive and 44 µM (active) and 24.6 µM (active),–,inactive,inactive and 19.7 µM (active) and 24.6 µM (active),inactive,–,–,–
CCCCCCCCCCCCn1cc[n+](C)c1,–,–,–,–,inactive,–,inactive,–,–,–
CCCCn1cc[n+](C)c1,inactive,inactive and 44.3 µM (active),inactive,inactive,inactive,inactive,inactive,inactive,inactive,inactive
O=c1nc(O)n(Cl)c(=O)n1Cl,inactive,inactive,inactive,inactive,inactive,inactive,inactive,inactive,inactive,inactive
O=[N+]([O-])O,inactive,inactive,inactive,inactive,inactive,inactive,inactive,inactive,inactive,inactive
CCCC[N+]1(C)CCCC1,inactive,inactive,inactive,inactive,inactive,inactive,inactive,inactive,inactive,inactive
C1CCC(NC2CCCCC2)CC1,inactive,inactive,inactive,inactive,inactive,inactive,inactive,inactive,inactive,inactive

SMILES,Potency [1],Potency [2],Potency [3],Potency [4],outcome [5],Potency [6],Potency [7],Potency [8],Potency [9],Potency [10]
CCCCCCCCCCCCOS(=O)(=O)O,49 µM (active) and inactive,inactive,49 µM (active) and inactive,49 µM (active) and inactive,inactive,–,inactive,inactive,–,48.3 µM (active) and inactive
CC[N+]1(C)CCCC1,inactive,inactive,inactive,inactive,inactive,inactive,inactive,inactive,inactive,inactive
Cc1cc(Cl)ccc1N,inactive and 38.9 µM (active),inactive,inactive and 38.9 µM (active),inactive and 38.9 µM (active),inactive,inactive and 38.9 µM (active),inactive and 38.9 µM (active),inactive and 38.9 µM (active),–,–
O=C(O)CC(O)(CC(=O)O)C(=O)O,inactive,inactive,inactive,inactive,inactive,inactive,inactive,inactive,inactive,inactive
Cc1cc(Cl)ccc1OCC(=O)O,inactive,inactive,inactive,inactive,inactive,inactive,inactive,inactive,inactive,inactive
CCOP(=S)(OCC)Oc1ccc2c(C)c(Cl)c(=O)oc2c1,inactive,inactive,inactive,inactive,inactive,inactive,inactive,inactive,inactive,inactive
Oc1cccc2cccnc12,inactive and 6.16 µM (active),inactive and 3.09 µM (active),–,–,inactive,17.5 µM (active) and 6.16 µM (active) and inactive,inactive,–,inactive,–
COP(=O)(OC)OC=C(Cl)Cl,inactive,inactive,inactive,inactive,inactive,inactive,inactive,inactive,inactive,inactive
C[N+](C)(C)Cc1ccccc1,inactive,inactive,inactive,inactive,inactive,inactive,inactive,inactive,inactive,–
C=CCOC(Cn1ccnc1)c1ccc(Cl)cc1Cl (centres undefined),inactive,inactive,49.1 µM (active),49.1 µM (active),inactive,55.1 µM (active) and inactive,inactive,49.1 µM (active) and 54.9 µM (active),–,–
O=c1[nH]c(=O)n(Cl)c(=O)n1Cl,inactive,inactive,inactive,inactive,inactive,inactive,inactive,inactive,inactive,inactive
Nc1ccc(-c2ccc(N)c(Cl)c2)cc1Cl,inactive and 43.6 µM (active),inactive and 49 µM (active),inactive and 27.5 µM (active),15.6 µM (active) and 12.9 µM (active) and 27.5 µM (active),inactive,inactive and 49 µM (active),inactive and 43.6 µM (active),17.5 µM (active) and 14.4 µM (active) and 27.5 µM (active),–,inactive and 49 µM (active)
Nc1ccc(-c2ccc(N)cc2)cc1,inactive,inactive,inactive,48.4 µM (active) and inactive,inactive,inactive,inactive,inactive,inactive,inactive
O=S(=O)(O)O,inactive,inactive,inactive,inactive,inactive,inactive,inactive,inactive,inactive,inactive
O=C(O)CCl,inactive,inactive,inactive,inactive,inactive,inactive,inactive,inactive,inactive,inactive
Nc1ccc(Cl)cc1,inactive,inactive,inactive,inactive,inactive,inactive,inactive,inactive,inactive,inactive
